Measured values reported in PubChem BioAssay AID1159580 (chemical genetic matrix, 2015).
About 2,000 (36%) of roughly 5,500 compounds were called active. Roughly 18% stayed inconclusive and do not appear here. Cut-off read from the data, not from the text of the source: active = normalized growth mostly below about 0.91 (no sharp cut-off); inconclusive = no clear call, values can overlap the other calls; inactive = mostly above about 0.92. The list shows a part of the results.

Test: chemical genetic growth profiling, strain panel (AID 1159580);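 note: tested at 20 µM; growth read once vehicle control cultures reached saturation at 30 °C; 1 = growth at the plate median or of vehicle wells; lower values mean less growth of the strain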
Settings: S. cerevisiae deletion strains, growth OD
[1] = locus YAL013W, strain DEP1, hits give low values
[2] = locus YBR229C, strain ROT2, hits give low values
[3] = locus YDL101C, strain DUN1, hits give low values
[4] = locus YDR150W, strain NUM1, hits give low values
[5] = locus YEL061C, strain CIN8, hits give low values
[6] = locus YGR078C, strain PAC10, hits give low values
[7] = locus YHR030C, strain SLT2, hits give low values
[8] = locus YHR087W, strain rtc3, hits give low values
[9] = locus YJL187C, strain SWE1, hits give low values
[10] = locus YJR043C, strain POL32, hits give low values
[11] = locus YJR075W, strain HOC1, hits give low values
[12] = locus YLR039C, strain RIC1, hits give low values
[13] = locus YLR058C, strain SHM2 (second series), hits give low values
[14] = locus YLR085C, strain ARP6, hits give low values
[15] = locus YLR262C, strain YPT6, hits give low values
[16] = locus YML094W, strain GIM5, hits give low values
[17] = locus YMR219W, strain ESC1, hits give low values
[18] = locus YMR263W, strain SAP30, hits give low values
[19] = locus YNL153C, strain GIM3, hits give low values
[20] = locus YNL298W, strain CLA4 (second series), hits give low values
[21] = locus YNL322C, strain KRE1, hits give low values
[22] = locus YNR030W, strain Alg12, hits give low values
[23] = locus YPL055C, strain LGE1, hits give low values
[24] = locus YPL241C, strain CIN2, hits give low values
[25] = locus YPR135W, strain CTF4, hits give low values
[26] = locus YAR019C, strain CDC15, hits give low values
[27] = locus YBL105C, strain PKC1, hits give low values
[28] = locus YBR135W, strain CKS1, hits give low values
[29] = locus YBR136W, strain MEC1, hits give low values
[30] = locus YBR160W, strain CDC28, hits give low values
[31] = locus YDL017W, strain CDC7, hits give low values
[32] = locus YDL028C, strain MPS1, hits give low values
[33] = locus YDL108W, strain KIN28, hits give low values
[34] = locus YDL132W, strain cdc53, hits give low values
[35] = locus YDL214C, strain PRR2, hits give low values
[36] = locus YDR052C, strain DBF4, hits give low values
[37] = locus YDR054C, strain cdc34, hits give low values
[38] = locus YDR226W, strain ADK1, hits give low values
[39] = locus YDR477W, strain SNF1, hits give low values
[40] = locus YER123W, strain YCK3, hits give low values
[41] = locus YER133W, strain GLC7, hits give low values
[42] = locus YFL009W, strain cdc4, hits give low values
[43] = locus YFL029C, strain CAK1, hits give low values
[44] = locus YFR003C, strain YPI1, hits give low values
[45] = locus YFR019W, strain FAB1, hits give low values
[46] = locus YFR028C, strain CDC14, hits give low values
[47] = locus YGR040W, strain KSS1, hits give low values
[48] = locus YGR052W, strain FMP48, hits give low values
[49] = locus YGR092W, strain DBF2, hits give low values
[50] = locus YHR079C, strain IRE1, hits give low values
[51] = locus YHR082C, strain KSP1, hits give low values
[52] = locus YHR205W, strain SCH9, hits give low values
[53] = locus YIL147C, strain SLN1, hits give low values
[54] = locus YJL095W, strain BCK1, hits give low values
[55] = locus YJL128C, strain PBS2, hits give low values
[56] = locus YJL157C, strain FAR1, hits give low values
[57] = locus YJR016C, strain ILV3, hits give low values
[58] = locus YJR066W, strain TOR1 (second series), hits give low values
[59] = locus YJR066W, strain TOR1, hits give low values
[60] = locus YKL048C, strain ELM1, hits give low values
[61] = locus YKL067W, strain YNK1, hits give low values
[62] = locus YKL101W, strain HSL1, hits give low values
[63] = locus YKL193C, strain SDS22, hits give low values
[64] = locus YKL203C, strain TOR2, hits give low values
[65] = locus YLR113W, strain HOG1, hits give low values
[66] = locus YLR133W, strain CKI1, hits give low values
[67] = locus YLR403W, strain SFP1, hits give low values
[68] = locus YML070W, strain DAK1, hits give low values
[69] = locus YMR001C, strain CDC5, hits give low values
[70] = locus YMR205C, strain PFK2 (second series), hits give low values
[71] = locus YMR277W, strain FCP1, hits give low values
[72] = locus YNL006W, strain LST8, hits give low values
[73] = locus YNL020C, strain ARK1, hits give low values
[74] = locus YNL161W, strain CBK1, hits give low values
[75] = locus YNL183C, strain NPR1, hits give low values
[76] = locus YNL207W, strain RIO2, hits give low values
[77] = locus YNL222W, strain SSU72, hits give low values
[78] = locus YNL307C, strain MCK1 (second series), hits give low values
[79] = locus YOL078W, strain AVO1, hits give low values
[80] = locus YOL136C, strain PFK27, hits give low values
[81] = locus YOR061W, strain CKA2, hits give low values
[82] = locus YOR119C, strain RIO1, hits give low values
[83] = locus YOR231W, strain MKK1, hits give low values
[84] = locus YOR329C, strain SCD5, hits give low values
[85] = locus YPL031C, strain PHO85, hits give low values
[86] = locus YPL153C, strain RAD53, hits give low values
[87] = locus YPL204W, strain HRR25, hits give low values
[88] = locus YPL209C, strain IPL1, hits give low values
[89] = locus YPL256C, strain CLN2, hits give low values
[90] = locus YPR025C, strain CCL1, hits give low values
[91] = locus YPR106W, strain ISR1, hits give low values
[92] = locus YPR111W, strain DBF20, hits give low values
[93] = strain NNK1, hits give low values
[94] = strain TSCII, hits give low values

Measured: normalized growth

N#C/C(=C\c1ccc(Oc2ccccc2)nc1)S(=O)(=O)c1ccccc1
inactive: [1] 0.996 | [2] 1 | locus YCL061C, strain MRC1, hits give low values 0.976 | [3] 1 | [4] 0.984 | [5] 1.01 | [6] 1 | [7] 0.978 | [8] 1 | [9] 0.993 | [10] 0.981 | [11] 0.99 | locus YKL190W, strain CNB1, hits give low values 1 | [12] 0.95 | [13] 1.01 | [14] 0.998 | [15] 1.02 | [16] 1.02 | [17] 1 | [18] 0.956 | locus YMR307W, strain GAS1, hits give low values 0.884 | [19] 0.993 | [20] 0.939 | [21] 1 | [22] 0.997 | locus YOL006C, strain TOP1, hits give low values 0.922 | [23] 0.988 | [24] 0.996 | [25] 0.955

CC1(C)OC(=O)C(=Cc2cccn2-c2ccc(OC(F)(F)F)cc2)C(=O)O1
inactive: [26] 0.966 | [27] 0.995 | [28] 0.996 | [29] 0.987 | [30] 0.985 | [31] 0.999 | [32] 0.972 | [3] 0.979 | [33] 0.989 | [34] 0.99 | [35] 0.899 | [36] 0.989 | [37] 0.972 | [38] 0.963 | [39] 0.898 | [40] 0.884 | [41] 0.944 | [42] 0.96 | [43] 0.967 | [44] 0.993 | [45] 0.942 | [46] 0.964 | [47] 0.91 | [48] 0.921 | [49] 0.881 | [50] 0.875 | [51] 0.861 | [52] 0.801 | [53] 0.976 | [54] 0.832 | [55] 0.918 | [56] 0.948 | [57] 0.979 | [58] 0.987 | [59] 0.829 | [60] 0.931 | [61] 0.915 | [62] 0.89 | [63] 0.973 | [64] 0.989 | [66] 0.923 | [67] 0.92 | [68] 0.909 | [69] 0.97 | [70] 0.93 | [71] 0.954 | [72] 0.975 | [73] 0.922 | [74] 0.982 | [75] 0.894 | [76] 0.986 | [77] 0.98 | [78] 0.887 | [79] 0.973 | [80] 0.908 | [81] 0.916 | [82] 0.936 | [83] 0.827 | [84] 0.986 | [85] 0.914 | [86] 0.916 | [87] 0.923 | [88] 0.991 | [90] 1 | [91] 0.967 | [92] 0.939 | [93] 0.976 | [94] 0.968
active: [7] 0.673 | [65] 0.768 | [89] 0.782

N#C/C(=C\c1cccn1-c1ccc(OC(F)(F)F)cc1)S(=O)(=O)c1ccccc1
inactive: [1] 1.05 | [2] 1 | [3] 0.982 | [4] 1.03 | [5] 1.02 | [6] 1.02 | [7] 1.04 | [8] 1.02 | [9] 1.01 | [10] 0.986 | [11] 0.988 | [12] 1 | [13] 0.995 | [15] 0.976 | [16] 1.07 | [17] 1.01 | [18] 1 | [19] 1.03 | [20] 1.03 | [21] 1 | [22] 1.05 | [23] 1.14 | [24] 1.09
active: [14] 1.23 [resistant] | [25] 1.38 [resistant]

CC1(C)OC(=O)C(=Cc2cccn2-c2ccc(C(F)(F)F)cc2)C(=O)O1
active: [7] 0.686 | [65] 0.711 | [89] 0.777
inactive: [26] 1.01 | [27] 1.03 | [28] 1.04 | [29] 1.03 | [30] 1.02 | [31] 1.04 | [32] 1.01 | [3] 1 | [33] 1.02 | [34] 1.03 | [35] 0.913 | [36] 1.01 | [37] 1.02 | [38] 1.03 | [39] 0.908 | [40] 0.896 | [41] 0.963 | [42] 1.02 | [43] 0.998 | [44] 1.03 | [45] 0.941 | [46] 0.999 | [47] 0.921 | [48] 0.954 | [49] 0.921 | [50] 0.86 | [51] 0.901 | [52] 0.775 | [53] 1.02 | [54] 0.844 | [55] 0.931 | [56] 0.946 | [57] 1.01 | [58] 0.958 | [59] 0.844 | [60] 0.88 | [61] 0.912 | [62] 0.885 | [63] 1.02 | [64] 1.01 | [66] 0.916 | [67] 0.898 | [68] 0.912 | [69] 1 | [70] 0.93 | [71] 1 | [72] 1 | [73] 0.914 | [74] 1.03 | [75] 0.917 | [76] 1.03 | [77] 1.02 | [78] 0.859 | [79] 1.01 | [80] 0.884 | [81] 0.818 | [82] 0.944 | [83] 0.83 | [84] 1.03 | [85] 0.917 | [86] 0.901 | [87] 0.905 | [88] 1.03 | [90] 1.03 | [91] 0.99 | [92] 0.964 | [93] 0.988 | [94] 0.991
